# High-throughput results: PubChem, National Center for Advancing Translational Sciences (NCATS)
# ALOX12 inh = Primary qHTS assay for inhibitors of human arachidonate 12S-lipoxygenase (ALOX12): Round 2; Polyunsaturated fatty acid lipoxygenase ALOX12 (Homo sapiens), P18054; purified 12hLO, xylenol orange hydroperoxide absorbance; Potency, µM (top dose mostly 108 µM), inactives show top-dose activity change, negative = inhibition, most hits filed as inhibitors; actives 1.1% (n = 580,000); AID 1671190, 2021
#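 Purified human 12hLO (150 nM final) in 25 mM Hepes, 0.01% Triton X-100, pH 7.0 was preincubated 15 min at room temperature with compound. Then 40 uM arachidonic acid was added, 30 min. Hydroperoxide was read by Fe-XO absorbance ratio 573/405 nm.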
# DT40 TDP1 no CPT = qHTS for Inhibitors of human tyrosyl-DNA phosphodiesterase 1 (TDP1): qHTS in cells in absence of CPT; DT40 Tdp1-/- hTDP1 cells, no CPT, ATP luminescence, 48 h; Potency, µM (titrated, usually from 46.2 µM), for the others: at the top dose activity change, negative = growth inhibition, usual class: inhibitors; actives 15% (n = 420,000); AID 686978, 2013; note: nearly all actives have a fitted effect of over 55% in size
#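 Stably hTDP1-transfected Tdp1-null chicken DT40 cells were treated with library compounds minus camptothecin and grown for at least 48 hr at 37 °C, after which cellular ATP was quantified by luminescence.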
# RORg inh = qHTS for inhibitors of ROR gamma transcriptional activity. Nuclear receptor ROR-gamma (Mus musculus), P51450. Drosophila S2 Gal4-RORgamma UAS-luciferase reporter, 20 h. AID 2551, 2010. actives 5.4% (n = 310,000). Potency, µM (top dose mostly 53.6 µM), without a hit: at the top dose activity change, negative = inhibition, hits mostly inhibitors; note: nearly all actives have a fitted effect of over 60% in size
# Target sequence (P51450 whole entry, looked up, the tested form may be a part): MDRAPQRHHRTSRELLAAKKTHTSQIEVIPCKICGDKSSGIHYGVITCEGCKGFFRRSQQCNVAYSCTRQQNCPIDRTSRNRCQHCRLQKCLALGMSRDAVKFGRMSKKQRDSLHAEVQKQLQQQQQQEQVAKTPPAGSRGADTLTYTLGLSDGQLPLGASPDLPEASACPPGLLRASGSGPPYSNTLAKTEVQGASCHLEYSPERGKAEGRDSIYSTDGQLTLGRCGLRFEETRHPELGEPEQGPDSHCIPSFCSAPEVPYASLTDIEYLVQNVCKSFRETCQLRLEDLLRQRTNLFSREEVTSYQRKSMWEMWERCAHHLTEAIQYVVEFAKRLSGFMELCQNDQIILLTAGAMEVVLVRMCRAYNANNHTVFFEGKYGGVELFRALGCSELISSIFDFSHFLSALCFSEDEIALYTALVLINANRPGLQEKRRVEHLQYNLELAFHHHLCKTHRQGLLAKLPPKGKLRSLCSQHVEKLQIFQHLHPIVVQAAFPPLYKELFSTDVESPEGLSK
#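 Schneider cells (Drosophila), stable Gal4 DBD–ROR gamma + UAS-luc; 1 hr cmpd preincubation; Cu2+ induction 700 uM final; 20 hr ambient; luminescence.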
# VP16 counter = VP16 counterscreen qHTS for inhibitors of ROR gamma transcriptional activity; Drosophila S2 Gal4-VP16 UAS-luciferase, luminescence, 20 h; Potency, µM (top dose mostly 53.6 µM), inactives show at the highest dose activity, negative = inhibition, most hits filed as inhibitors; actives 3.5% (n = 310,000); AID 2546, 2010;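 note: Gal4-VP16 expression switched on by copper sulfate through the metallothionein promoter; nearly all actives have a fitted effect of over 50% in size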
# TDP1 cell CPT = qHTS for Inhibitors of human tyrosyl-DNA phosphodiesterase 1 (TDP1): qHTS in cells in presence of CPT. chicken DT40 Tdp1-/-;hTDP1 cells + 20 nM CPT, ATP luminescence, 48 h. Potency, µM (highest dose often 46.2 µM), for inactives: at the top dose activity change, negative = growth inhibition, most hits filed as inhibitors. actives 12% (n = 420,000). AID 686979, 2013; note: nearly all actives have a fitted effect of over 55% in size
#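 Chicken DT40 Tdp1-/- cells complemented with human TDP1, 400 cells/well, exposed to compounds plus 20 nM camptothecin for at least 48 h at 37 C; viability read as ATP content by CellTiter-Glo luminescence.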
# ELG1 DNA repair = qHTS screen for small molecules that inhibit ELG1-dependent DNA repair in human embryonic kidney (HEK293T) cells expressing luciferase-tagged ELG1 | HEK293T ELG1-luciferase reporter, luminescence, 16 h; DNA damage induced by 5-fluorouridine | Potency, µM (series often up to 46.1 µM), for inactives: at the top dose activity change, negative = inhibition, usual class: inhibitors | actives 2.3% (n = 330,000); note: nearly all actives have a fitted effect of over 55% in size
#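 In this reporter screen, reduction of luminescence relative to DMSO vehicle indicated activity. Compounds and 5-fluorouridine were added together to 2,000 cells per well, incubated for 16 hr at 37 °C, then developed with ONE-Glo.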
# The depositor's hits bear a star; ? = inconclusive; . = no result given; [ ] = dose if it differs, or a comment. An excerpt weighted towards active compounds, which were near 15% of everything screened. Calls come from the whole dose curve; as a rule, active = well fitted curve in the direction sought with a large enough effect; inconclusive = small, poorly fitted or top-dose-only effect, or another doubt; inactive = no such curve, though single readings can be large; an effect the other way counts as inactive or inconclusive. % is set by controls: 0 for no effect and ±100 for the full control effect; potency is the fitted concentration of half-maximal effect.
SMILES,ALOX12 inh,DT40 TDP1 no CPT,RORg inh,VP16 counter,TDP1 cell CPT,ELG1 DNA repair
COc1ccc(-c2nc(CSc3nnc(C)n4c3cc3occc34)c(C)o2)cc1OC,1%,12µM*,.,.,10µM*,.
COc1ccc2cc(C(=O)NCc3ccccc3CN3CCCC3)c(C)nc2c1,-1%,.,.,.,.,.
O=C(OCC(=O)N1CCN(C(=O)c2ccco2)CC1)c1cc(-c2cccc(Br)c2)nc2ccccc12,?,-19%,21%,0%,?,16µM*
O=C(c1cn(Cc2ccccc2)nc1-c1cccnc1)N1CCN(Cc2c(F)cccc2Cl)CC1,0%,29µM*,.,.,?,9.2µM*
CCN(CC)C(CNc1nc(CCN)nc2ccccc12)c1ccco1 (stereo not drawn),26%,.,.,.,.,.
O=C(Cn1ncn2c(cc3ccccc32)c1=O)NCc1ccc(F)cc1,-12%,4.1µM*,.,.,5.8µM*,.
Cc1nc(N2CCC(NC(=O)c3nccc4ccccc34)CC2)cc(C(F)(F)F)n1,21%,.,.,.,.,.
COc1cccc(NC(=O)c2oc3ccc(S(=O)(=O)N4CCCCCC4)cc3c2C)c1,-16%,18µM*,.,.,18µM*,.
Cc1ccc(NC(=O)c2noc3c2CCC3)cc1C,0%,?,?,?,2%,?
COc1ccc(/C=C\C(=O)c2c(O)ccc3c(C)cc(=O)oc23)cc1,-12%,23µM*,?,-14%,-28%,-15%
CCOc1ccc(S(=O)(=O)N2CCN(Cc3nc4ccc(C)cc4o3)CC2)cc1,-21%,?,.,.,18µM*,.
CC1CCCCC1NC(=O)CCn1c(=S)[nH]c2ccccc2c1=O (stereo not drawn),12%,?,.,.,-28%,.
C[C@H](CO)N1C[C@H](C)[C@H](CN(C)C(=O)Nc2ccc(F)cc2)OCc2ccccc2-c2c(n(C)c3ccccc23)C1=O,-1%,13µM*,.,.,15µM*,.
CNc1c(NC(=O)NCCC(C)C)c(=O)oc2ccccc12,-2%,.,.,.,.,.
N#Cc1cccc(C(=O)/C=C/c2ccsc2)c1,1%,.,.,.,.,.
Cc1cc(C(Br)(Br)Br)nc2ccccc12,.,2.5µM*,.,.,2.5µM*,.
Cc1ccc2c(c1)c1c(c(=O)n(-c3ccccc3C)c(=O)n1Cc1ccccc1F)n2C,-13%,5.8µM*,.,.,15µM*,.
CCCc1nc2sc3c(SCC(=O)NCc4ccco4)ncnc3c2c2c1CCC2,21%,18µM*,17%,0%,?,?
CN(C)/C=N/c1c(C#N)cnn1-c1ccccc1,18%,-20%,13%,-3%,-2%,-1%
Cn1c(SCC(=O)N2CCCCC2)nc2c([nH]c3ccccc32)c1=O,30%[57.4 µM],?,6%,0%,?,-3%
CCCN(CC1CCOC1)C(=O)c1c(F)cccc1Cl (stereo not drawn),16%,.,.,.,.,.
C=CCNC(=O)C1CC1(c1cccc(C)c1)c1cccc(C)c1 (stereo not drawn),113%,-24%,.,.,2%,.
CCN1C(=O)C2CC3(CCN(C(=O)c4ccc(OC)nc4)CC3)CN2C1=O (stereo not drawn),21%,.,.,.,.,.
O=C(Nc1ccc(S(=O)(=O)N2CCOCC2)cc1)c1ccco1,0%,?,28%,2%,-1%,3%
